The results in this text go back to PubChem BioAssay (NCATS).

The nature of assay [1]: High-throughput drug toxicity screening in the BPDCN cell line Gen2.2 (AID 1224824; call rule not given here;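 also: cells exposed to compounds for 48 h before reading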). As to conditions: Gen2.2 BPDCN cells; at 45.8 µM (top of the series) unless noted. The method, boiled down: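 CellTiter-Glo luminescence after 48 h compound exposure of Gen2.2 cells; percent activity set with DMSO as 100% and bortezomib (9.2 uM final) as 0%. Cells seeded at 500 per well, RPMI + 10% FBS, 37 °C.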

The nature of assay [2]: High-throughput drug toxicity screening in the BPDCN cell line Cal-1 (AID 1224825; call rule not given here). Particulars: Cal-1 BPDCN cell viability, qHTS; at 45.8 µM (top of the series) unless noted. The method, boiled down: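 Exponentially growing Cal-1 cells, 500 per well in phenol red-free RPMI with 10% FBS, were exposed to compounds for 48 h at 37 °C, 5% CO2. Viability was read by CellTiter-Glo luminescence and normalised to DMSO (100%) and 9.2 uM bortezomib (0%).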

Assay [3] can be described thus: qHTS assay for measurement of the activity of small molecule inhibitors on Zika virus induced Caspase-3 activity in human iPSC derived neural progenitor cells (hNPCs) (AID 1224857). Also: % of control where 0% means no effect; nearly all actives have a fitted effect of over 65% in size. The method, boiled down:
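Human iPSC-derived neural progenitor cells pretreated 1 hr with compounds, then infected with Zika virus (2 FFU/cell) for 6 hours at 37 C. Caspase-3/7 measured by Caspase-Glo luminescence; % inhibition calculated from induction scaled to uninfected (0%) and infected (100%) wells.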
For orientation: Quantitative high-throughput screening tests each substance at several concentrations.

A short description of assay [4]: qHTS assay for measurement of the activity of small molecule inhibitors on Zika virus induced Caspase-3 activity in human astrocytoma cells (AID 1224859).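 Also: plate controls were ZIKV-infected untreated cells for no effect and uninfected cells for full effect.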 The method, boiled down: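 SNB-19 astrocytoma cells, 250/well, pretreated 1 h with compounds, then Zika virus at 2 FFU/cell for 6 h at 37 C; Caspase-Glo 3/7 luminescence after 30 min; percent inhibition normalised to uninfected and infected controls.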

A short description of assay [5]: qHTS Screen of the MIPE 4.0 Collection Against Ewings Sarcoma (RDES) (AID 1259252). Also: nearly all actives have a fitted effect of over 35% in size. Also: potency is read from the fitted curve at half-maximal effect.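 As to viability (percent of control): 100% = DMSO-treated cells and 0% = medium-only wells without cells.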 The method, boiled down: (§1)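 Here, cells in 5% FBS RPMI were exposed for two days (48 h) to compound dilutions added four hours after plating. ATP-based CellTiter-Glo luminescence measured viability, normalized to vehicle and no-cell blanks.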
A short description of assay [6]: qHTS Screen of the MIPE 4.0 Collection Against Ewings Sarcoma (TC71) (AID 1259253). Also: nearly all actives have a fitted effect of over 40% in size. Also: potency is read from the fitted curve at half-maximal effect.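 As to viability (% of DMSO): 100% = DMSO-treated cells and 0% = medium-only wells without cells.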 The method, boiled down: as §1
The nature of assay [7]: qHTS Screen of the MIPE 4.0 Collection Against Ewings Sarcoma (EW8) (AID 1259255). Also: nearly all actives have a fitted effect of over 35% in size. Also: potency is read from the fitted curve at half-maximal effect.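 As to viability: 100% = DMSO-treated cells and 0% = medium-only wells without cells.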 The method, boiled down:
as §1

Assay [8] can be described thus: qHTS Screen of the MIPE 4.0 Collection Against Ewings Sarcoma (TC32) (AID 1259256). Also: nearly all actives have a fitted effect of over 45% in size. Also: potency is read from the fitted curve at half-maximal effect.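 As to viability (percent of control): 100% = DMSO-treated cells and 0% = medium-only wells without cells.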 The method, boiled down:
as §1

Assay [9] can be described thus: P-glycoprotein substrates identified in KB-8-5-11 adenocarcinoma cell line, qHTS therapeutic library screen (AID 1346987). Also: nearly all actives have a fitted effect of over 65% in size. Also: potency is read from the fitted curve at half-maximal effect. As to activity change, negative = cytotoxicity: % is scaled to controls: 0 for no effect and ±100 for the full control effect. The method, boiled down:
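Steps: plate 500 KB-8-5-11 cells/well in DMEM + 10% FCS (colchicine removed); pin compounds in dose-response; incubate 72 h, 37 degree C, 5% CO2; add CellTiter-Glo, 5 min; read luminescence.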

Records with an inconclusive call do not appear. The source made the active and inactive calls. Unless noted, calls follow the shape of the dose curve; as a rule, active = well fitted curve in the direction sought with a large enough effect; inconclusive = small, poorly fitted or top-dose-only effect, or another doubt; inactive = no such curve, though single readings can be large; an effect the other way counts as inactive or inconclusive.

For the compound `C=C1CCC2[C@](C)(CO)C(O)CC[C@]2(C)C1CC=C1C(=O)OCC1O` (some centres undefined), the cell viability, % of control (lower = more cytotoxic) in assay [1] amounted to 83.8% [at 92.2 µM]. For the same compound, the viability (% of control) in [2] stood at 110% [at 92.2 µM]. For the same compound, the Potency entry in assay [3], in assay [4], in [5], in assay [6], in assay [7] and in [8] was “inactive” each time. The Potency result in assay [9] is “inactive”.

With `Cn1cnc2c(F)c(Nc3ccc(Br)cc3F)c(C(=O)NOCCO)cc21`, the cell viability, % of control (lower = more cytotoxic) in [1] turned out to be 4.85%. Besides, in assay [2], the viability (% of control) came to 56.4%. Moreover, the Potency entry in assay [3], in assay [4], in [5], in assay [6], in [7] and in [8] was “inactive” each time. Further, the Potency entry in assay [9] is “inactive”.

For `C=CC1=C(C(=O)O)N2C(=O)[C@@H](NC(=O)C(=NO)c3csc(N)n3)[C@H]2SC1`, the cell viability, % of control (lower = more cytotoxic) in assay [1] was found to be 116%. Further, the viability (% of control) in assay [2] came to 105%. Besides, the Potency entry in assay [3], in assay [4], in assay [5], in [6], in assay [7] and in [8] was “inactive” each time. Besides, the Potency result in [9] was “inactive”.

As for `O=C1NC(=O)C(=Cc2ccc3nccc(-c4ccncc4)c3c2)S1`, the cell viability, % of control (lower = more cytotoxic) in [1] stood at 3.73%. In addition, the viability (% of control) in assay [2] was determined as 4.43%. Moreover, the Potency entry in assay [3] and in [4] was “inactive” in each case. The Potency in [5] was 0.187 µM (active); in assay [6], 0.166 µM (active); in [7], 0.132 µM (active); in [8], 0.0743 µM (active); in assay [9], 0.418 µM (active).

Regarding `CCN(C(=O)c1c(O)c2c(Cl)cccc2n(C)c1=O)c1ccccc1`, in [1], the cell viability, % of control (lower = more cytotoxic) was 112%. Further, in assay [2], the viability (% of control) turned out to be 20.2%. Moreover, the Potency result in [3], in assay [4], in assay [5], in assay [6], in assay [7] and in assay [8] was “inactive” in each case. The Potency entry in assay [9] was “inactive”.

Consider `CC[C@H]1OC(=O)[C@H](C)[C@@H](O[C@H]2C[C@@](C)(OC)[C@@H](O)[C@H](C)O2)[C@H](C)[C@@H](O[C@@H]2O[C@H](C)C[C@H](N(C)C)[C@@H]2O)[C@](C)(OC)C[C@@H](C)C(=O)[C@H](C)[C@@H](O)[C@]1(C)O`, for which the cell viability, % of control (lower = more cytotoxic) in assay [1] amounted to 99.8%. Further, the viability (% of control) in assay [2] was determined as 108%. For the same compound, the Potency entry in assay [3], in assay [4], in assay [5], in assay [6], in assay [7] and in assay [8] was “inactive” each time. In addition, the Potency result in [9] is “inactive”.

Turning to `COc1cc(OC)cc(-c2ccc3ncc4ccc(=O)n(-c5ccc(N6CCNCC6)c(C(F)(F)F)c5)c4c3c2)c1`, the cell viability, % of control (lower = more cytotoxic) in assay [1] is 13.6%. Further, the viability (% of control) in [2] was 5.34%. For the same compound, the Potency entry in assay [3] and in assay [4] was “inactive” throughout. Also, the Potency in assay [5] is 2.96 µM (active); in assay [6], 2.64 µM (active); in assay [7], 4.18 µM (active); in [8], 3.32 µM (active); in assay [9], 7.43 µM (active).

The viability is a read-out of living cells in per cent, often relative to untreated cells. Turning to `CC(C)(C)[C@H](NC(=O)c1ccc(N)c(Cl)c1)C(=O)N1CCC[C@@H]1C(=O)N[C@H](C#N)CC(=O)O`, the cell viability, % of control (lower = more cytotoxic) in [1] was determined as 14.9% [at 3.51 µM]. In addition, the viability (% of control) in [2] came to 25% [at 3.51 µM]. Also, the activity change, negative = inhibition in [3] is 12% [at 4.53 µM] (inactive); in assay [4], 53% [at 4.53 µM] (inactive). In addition, the viability (percent of control) in [5] was 112% [at 3.51 µM] (inactive); in assay [8], 127% [at 3.51 µM] (inactive). Moreover, the viability (% of DMSO) in assay [6] was 134% [at 3.51 µM] (inactive). Also, the viability in [7] is 116% [at 3.51 µM] (inactive). For the same compound, the activity change, negative = cytotoxicity in assay [9] is 2.87% [at 5.11 µM] (inactive).

Turning to `CC(Oc1ccc(O)cc1)(P(=O)(O)O)P(=O)(O)O`, the cell viability, % of control (lower = more cytotoxic) in assay [1] turned out to be 123%. The viability (% of control) in [2] was found to be 107%. In addition, the Potency result in assay [3], in [4], in [5], in [6], in assay [7] and in [8] was “inactive” each time. Further, in assay [9], the Potency result was “inactive”.

On to `CC(C)N1[N]C(=C2C=c3cc(O)ccc3=N2)c2c(N)ncnc21`, for which the cell viability, % of control (lower = more cytotoxic) in assay [1] was 2.36%. For the same compound, in assay [2], the viability (% of control) is 2.77%. Besides, the Potency result in assay [3] and in assay [4] was “inactive” in each case. Besides, the Potency in assay [5] was 1.87 µM (active); in assay [6] it was 0.372 µM (active); in assay [7], 0.418 µM (active); in assay [8], 0.209 µM (active); in assay [9], 0.105 µM (active).

Take `CCC[C@H]1C[C@H](C(=O)N[C@@H]([C@@H]2O[C@@H](SC)[C@@H](O)[C@@H](O)[C@@H]2O)[C@H](C)Cl)N(C)C1`: in assay [1], the cell viability, % of control (lower = more cytotoxic) is 155%. Further, the viability (% of control) in assay [2] stood at 128%. In addition, the Potency entry in [3], in assay [4], in assay [5], in [6], in assay [7] and in assay [8] was “inactive” in each case. The Potency result in assay [9] was “inactive”.

In the case of `CN1CCCN(C(=O)c2cccc(-c3ccc(C=C4C(=O)Nc5ccc(Cl)cc54)o3)c2)CC1`, the cell viability, % of control (lower = more cytotoxic) in [1] is 9.19%. Besides, the viability (% of control) in [2] was 2.05%. The Potency entry in [3] and in [4] was “inactive” throughout. Further, the Potency was 20.9 µM (active) in assay [5]; 16.6 µM (active) in assay [6]; 10.5 µM (active) in assay [7]; 18.7 µM (active) in assay [8]; 16.6 µM (active) in assay [9].

Regarding `NC(=O)N1CCC(CC(=O)N2CCC([C@H]3c4ncc(Br)cc4CCc4cc(Cl)cc(Br)c43)CC2)CC1`, in assay [1], the cell viability, % of control (lower = more cytotoxic) was found to be 82.6%. Also, the viability (% of control) in assay [2] came to 6.4%. In addition, the Potency result in assay [3] and in [4] was “inactive” throughout. The Potency in assay [5] was 20.9 µM (active); in assay [6], 16.6 µM (active); in assay [7], 16.6 µM (active); in assay [8], 0.372 µM (active); in assay [9], 7.43 µM (active).

Consider `CC(=O)SCC(Cc1ccccc1)C(=O)NCC(=O)OCc1ccccc1` (centres undefined), for which the cell viability, % of control (lower = more cytotoxic) in assay [1] came to 5.18%. In addition, the viability (% of control) in assay [2] is 4.75%. Besides, the Potency entry in assay [3], in assay [4] and in [9] was “inactive” in each case. The Potency in assay [5] was 0.59 µM (active); in [6], 0.833 µM (active); in [7], 1.05 µM (active); in assay [8], 0.743 µM (active).

Take `COC1=C(OC)C(=O)C(CC=C(C)CCC=C(C)CCC=C(C)CCC=C(C)CCC=C(C)CCC=C(C)CCC=C(C)CCC=C(C)CCC=C(C)CCC=C(C)C)=C(C)C1=O`: the cell viability, % of control (lower = more cytotoxic) in [1] came out at 125%. Moreover, in assay [2], the viability (% of control) amounted to 111%. Further, the Potency entry in [3], in assay [4], in assay [5], in assay [6], in [7] and in assay [8] was “inactive” each time. In addition, the Potency result in [9] was “inactive”.

Turning to `NC(=O)Nc1cc(-c2ccc(CN3CCOCC3)cc2)sc1C(N)=O`, in assay [1], the cell viability, % of control (lower = more cytotoxic) was 26.1%. For the same compound, in [2], the viability (% of control) turned out to be 6.64%. Also, the Potency result in assay [3] and in assay [4] was “inactive” in each case. Besides, the Potency in [5] was 4.69 µM (active); in assay [6], 0.332 µM (active); in [7] it was 0.0935 µM (active); in assay [8], 0.187 µM (active); in assay [9], 1.48 µM (active).
